Our source for the activation factor values is PubChem BioAssay AID2524 (Sanford-Burnham Center for Chemical Genomics, 2010).

The structures appear in SMILES notation. About 540 (0.16%) of roughly 330,000 compounds were called active. This excerpt belongs to a sample that is enriched for actives. Unmarked numbers belong to inactive results.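 Rule for the calls: active = activation factor of the enzyme at least 2-fold when tested at 20 µM; inactive = the rest.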

Intestinal-type alkaline phosphatase (Homo sapiens), sequence (P09923 whole entry, looked up): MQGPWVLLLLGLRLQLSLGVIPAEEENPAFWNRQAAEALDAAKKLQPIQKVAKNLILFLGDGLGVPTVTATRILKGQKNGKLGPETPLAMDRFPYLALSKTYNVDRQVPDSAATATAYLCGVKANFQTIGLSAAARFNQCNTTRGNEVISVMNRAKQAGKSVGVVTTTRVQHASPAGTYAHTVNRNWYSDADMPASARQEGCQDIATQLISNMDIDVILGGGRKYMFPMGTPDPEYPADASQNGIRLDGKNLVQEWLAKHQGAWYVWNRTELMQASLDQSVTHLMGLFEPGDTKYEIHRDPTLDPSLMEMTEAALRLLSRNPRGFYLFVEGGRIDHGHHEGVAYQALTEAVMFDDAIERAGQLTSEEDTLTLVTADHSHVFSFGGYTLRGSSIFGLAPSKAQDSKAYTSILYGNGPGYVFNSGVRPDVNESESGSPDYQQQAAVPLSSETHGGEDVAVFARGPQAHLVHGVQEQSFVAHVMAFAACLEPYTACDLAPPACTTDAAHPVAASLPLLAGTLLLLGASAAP

This test has as its target Intestinal-type alkaline phosphatase (Homo sapiens) (UniProt P09923). The test is described as follows: enzymatic activation of intestinal alkaline phosphatase – biochemical, luminescence, uHTS, primary screen (AID 2524). As to conditions: purified human IAP, CDP-Star luminescence, 30 min; at 10 µM; stronger effect = higher value; 1 = vehicle-only enzyme, 0 = enzyme-free background.
On to `O=C(CCCCO)c1ccc(O)c(Cl)c1`, for which the activation factor is 1.08.

As for `CC(C)CC(=O)Nc1nnc(S(=O)(=O)N(C)c2ccc(Cl)cc2)s1`, the activation factor was 0.968.

For the molecule `Cc1ccc(OCC(=O)NNC(=S)NCc2ccccc2)cc1`, the activation factor was 1.08.

With `CCOc1ccccc1N1C(=O)CC(Sc2nccc(C)n2)C1=O` (stereo not drawn), the activation factor is 1.29.

As for `COC(=O)c1cccc(N(C(=O)CNC(=O)c2cccs2)C(C(=O)NCC2CCCO2)c2ccc(OC)c(OC)c2)c1` (stereo not drawn), the activation factor is 0.951.

Regarding `Oc1cccc(/C=N/Nc2ccc(Cl)nn2)c1O`, the activation factor is 2.16 (active).

For `Cc1cnc(NC(=O)Cn2cnc3c2c(=O)n(C)c(=O)n3C)s1`, the activation factor is 1.

Consider `Cc1ccc(CNC(=O)c2ccccc2CCc2ccccc2)cc1`, for which the activation factor is 0.921.

Take `CC(C)(C)NC(=O)C(=O)NCc1ccncc1`: the activation factor is 1.09.

As to `COc1ccc(C(=O)N(Cc2ccccc2)c2ccc(C)cc2)cc1S(=O)(=O)N1CCOCC1`, the activation factor is 0.94.

On to `Cn1cnnc1SCC(=O)NNC(=O)COc1ccc(Br)cc1`, for which the activation factor is 1.79.

Take `CN1C(=O)C2(OCCCO2)c2cc(Cl)ccc21`: the activation factor was 0.939.

Take `CCCCN(CC(=O)NC(C)(C)C)C(=O)C(=O)Nc1ccc2c(c1)OCCO2`: the activation factor is 1.04.

For `O=C(CSc1nnnn1C1CCCC1)Nc1ccc2c(c1)OCCO2`, the activation factor is 0.96.

On to `Cc1cccc(C(=O)N[C@H](C(=O)NCc2cccs2)C(C)C)c1`, for which the activation factor is 1.11.

Regarding `COc1ccc(NC(=O)CC2C(=O)OCC3CCCCN32)cc1Cl` (stereo not drawn), the activation factor was 1.01.

Regarding `CC1=C(C(=O)NC2CC(C)(C)Cc3c2cnn3-c2ccc(C)cc2)OCCO1` (stereo not drawn), the activation factor was 1.1.

As for `C/C(=N\OC(=O)c1ccccc1)c1c(C)nc2cc(C)ccn12`, the activation factor was 1.06.

Consider `COc1cccc(/C=N/NC(=O)c2[nH]nc3c2CCc2ccccc2-3)c1O`, for which the activation factor was 2.64 (active).

For `CC(=O)Nc1ccc(NC(=O)COc2ccc(-c3ccccc3)cc2)cc1`, the activation factor was 0.914.

In the case of `C[C@H](NC(=O)c1nc[nH]c1C(=O)NCC(=O)OC(C)(C)C)c1ccccc1`, the activation factor was 1.32.

For `Cn1c(N)c(C(=O)COC(=O)c2ccccc2NCc2ccco2)c(=O)n(C)c1=O`, the activation factor was 1.07.

For `O=C(OCC1O[C@@H](OC(=O)c2cc(O)c(O)c(O)c2)[C@@H](OC(=O)c2cc(O)c(O)c(O)c2)[C@@H](OC(=O)c2cc(O)c(O)c(O)c2)[C@@H]1OC(=O)c1cc(O)c(O)c(O)c1)c1cc(O)c(O)c(O)c1` (stereo partly drawn), the activation factor is 3.98 (active).

As to `CC(C)NC(=O)NCCCCCCS(C)=O` (stereo not drawn), the activation factor was 1.08.

For `Cc1cc(C)c2c(-n3cccc3)c(NC(=O)OCc3ccccc3)sc2n1`, the activation factor was 1.11.

With `C#CCOCCOCCOCCNc1nc(N2CCN(C(=O)CCCCCCCCCCNC(=O)[C@H]([C@@H](C)CC)n3cc(CCCCN=C(N)N)nn3)CC2)nc(N2CCN(C(=O)CCCCCCCCCCNC(=O)[C@H](CO)n3cc(CCCSC)nn3)CC2)n1`, the activation factor is 2.98 (active).

In the case of `COC(C[C@@H](O)[C@H](C)[C@H](O)COCc1ccccc1)OC`, the activation factor is 0.977.

On to `CC(NC(=O)C(=O)Nc1nccs1)c1ccccc1` (stereo not drawn), for which the activation factor is 1.05.
